Sampled rows, rich in hits. Any-hit rate of the full collection: about 10%.
HEK293 tox: kills HEK 293 cells. Potency, µM (titrated, usually from 115 µM), for inactives: at the top dose activity change, negative = cytotoxicity, usual class: inhibitors. AID 1345083. actives 6.6% (n = 94,000). HEK 293 viability, ATP luminescence (CellTiter-Glo), 48-72 h; further: potency means the concentration at half of the fitted maximal effect; on the % scale 0 is the no-effect control and ±100 the full control effect; nearly all actives have a fitted effect of over 60% in size
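Cells seeded first (HEK 293, 250 cells/well), then compound added by pintool. Incubation ran 48 or 72 hr at 37 degree Celsius. CellTiter-Glo was added and luminescence imaged after 10 min at room temperature.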
NPR1 antag: antagonists of human natriuretic peptide receptor Npr1. P16066. HEK293 hNpr1 GloSensor cGMP, ANP-stimulated luminescence. Potency, µM (highest dose often 46.3 µM), without a hit: at the highest dose activity change, negative = inhibition, hits mostly inhibitors. actives 1.6% (n = 76,000); calls by dose curve; further: potency means the concentration at half of the fitted maximal effect; on the % scale 0 is the no-effect control and ±100 the full control effect; nearly all actives have a fitted effect of over 60% in size
Target sequence (P16066 whole entry, looked up): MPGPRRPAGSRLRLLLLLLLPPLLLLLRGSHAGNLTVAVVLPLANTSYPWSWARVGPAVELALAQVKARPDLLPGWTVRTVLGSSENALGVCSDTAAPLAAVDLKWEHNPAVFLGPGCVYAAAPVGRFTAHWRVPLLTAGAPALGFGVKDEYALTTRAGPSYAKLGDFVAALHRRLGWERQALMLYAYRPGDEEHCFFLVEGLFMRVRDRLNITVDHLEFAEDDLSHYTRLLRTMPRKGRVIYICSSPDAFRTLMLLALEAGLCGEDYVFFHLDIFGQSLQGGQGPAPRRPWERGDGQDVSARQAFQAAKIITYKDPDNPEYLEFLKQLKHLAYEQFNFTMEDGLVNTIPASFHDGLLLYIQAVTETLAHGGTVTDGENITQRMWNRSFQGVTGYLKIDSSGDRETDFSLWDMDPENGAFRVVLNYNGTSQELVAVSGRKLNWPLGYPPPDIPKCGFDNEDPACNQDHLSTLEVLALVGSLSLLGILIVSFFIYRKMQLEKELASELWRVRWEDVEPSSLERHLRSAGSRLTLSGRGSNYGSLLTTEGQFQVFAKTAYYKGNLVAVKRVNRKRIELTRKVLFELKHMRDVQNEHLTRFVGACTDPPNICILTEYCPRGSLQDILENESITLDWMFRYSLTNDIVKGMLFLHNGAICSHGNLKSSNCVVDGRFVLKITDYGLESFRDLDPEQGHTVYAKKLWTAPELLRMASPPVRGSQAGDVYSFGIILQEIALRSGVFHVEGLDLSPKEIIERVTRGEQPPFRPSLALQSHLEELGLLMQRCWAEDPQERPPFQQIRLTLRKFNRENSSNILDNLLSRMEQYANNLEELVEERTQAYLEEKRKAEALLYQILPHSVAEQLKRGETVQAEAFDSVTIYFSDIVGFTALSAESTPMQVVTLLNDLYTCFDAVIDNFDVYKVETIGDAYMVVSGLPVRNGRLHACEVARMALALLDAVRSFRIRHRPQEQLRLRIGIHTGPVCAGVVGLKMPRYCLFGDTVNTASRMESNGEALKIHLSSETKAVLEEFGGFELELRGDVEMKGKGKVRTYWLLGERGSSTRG
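HEK293 cells stably expressing human Npr1 and cGMP GloSensor pGS-40F, loaded 2 h with 2% GloSensor reagent, given compound 30 min at room temperature. Luminescence read before and 20 min after 0.1 nM hNppA.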
NIH3T3 tox: kills NIH 3T3 cells. Potency, µM (highest dose often 96.7 µM), for the others: at the highest dose activity change, negative = cytotoxicity, actives largely listed as inhibitors. NIH 3T3 viability, CellTiter-Glo ATP luminescence, 48-72 h. actives 4.3% (n = 94,000); further: potency means the concentration at half of the fitted maximal effect; on the % scale 0 is the no-effect control and ±100 the full control effect; nearly all actives have a fitted effect of over 55% in size
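First NIH 3T3 cells are plated at 400 cells/well; next compound is pinned in; then plates incubate 48 or 72 hr at 37 °C; finally CellTiter-Glo is added and luminescence read after 10 min.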
GPT2 inhibitor: GPT2 alanine aminotransferase inhibition; Recombinant GPT2, coupled pyruvate oxidase/HRP Amplex Red fluorescence; actives 0.25% (n = 100,000); AID 1671188; Potency, µM (series often up to 57.7 µM), for inactives: top-dose activity change, negative = inhibition, usual class: inhibitors; Q8TD30; further: potency means the concentration at half of the fitted maximal effect; on the % scale 0 is the no-effect control and ±100 the full control effect; nearly all actives have a fitted effect of over 60% in size
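GPT2 10ng/uL, a-KG 250uM, L-Ala 2mM, HEPES pH7.5 + 0.0001% Tween; 30 min RT. Then Amplex mix (PO/HRP/ThPP), 30 min RT dark, fluorescence. AOA 50uM used as positive control.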
Luciferase inh: Photinus pyralis luciferase inhibition | purified P. pyralis luciferase, luminescence, biochemical | Potency, µM (series often up to 115 µM), actives largely listed as inhibitors | AID 1347043 | actives 2.5% (n = 76,000); further: potency means the concentration at half of the fitted maximal effect; on the % scale 0 is the no-effect control and ±100 the full control effect; nearly all actives have a fitted effect of over 65% in size
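Purified 10nM P. pyralis luciferase with 10uM D-luciferin and 10uM ATP in 50mM Tris acetate pH 7.5, 10mM Mg acetate, 0.01% Tween-20, 0.05% BSA. qHTS titration; luminescence read by CCD imager.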
GPT2 inh cnf: human alanine aminotransferase 2 inhibition, confirmatory; shares compounds with GPT2 inhibitor; GPT2 enzyme, coupled Amplex Red pyruvate fluorescence; Potency, µM, hits mostly inhibitors; actives 90% (n = 95); AID 1671187
Numbers without * were called inactive; i = inactive; ? = inconclusive; . = not tested or not shown; [ ] = remark or other dose. Unless noted, the call rests on the fitted dose curve; in most records, active means well fitted curve in the direction sought with a large enough effect; inconclusive means small, poorly fitted or top-dose-only effect, or another doubt; inactive means no such curve, though single readings can be large; an effect the other way counts as inactive or inconclusive.

SMILES	HEK293 tox	NPR1 antag	NIH3T3 tox	GPT2 inhibitor	Luciferase inh	GPT2 inh cnf
Cc1ccc2nc3n(c2c1)[C@@H](CNCc1ccccc1)COC3	?	?	?	i	i	.
FC(F)(F)c1cccc(C2=NOC3(CCCN(CC4CCCC4)C3)C2)c1 (centres undefined)	?	.	?	i	.	.
O=C1N(CC2CC2)CCOC12CCN(Cc1ccc(F)c(Cl)c1)CC2	?	-13%[70.6 µM]	-29%[138 µM]	2%[88.5 µM]	i	.
COc1ccc(CN2CCNc3cnc(Nc4ccccc4)cc3C2)cn1	?	-4%[70.6 µM]	?	?	i	3.1*
CC(C)(C)C(=O)N1CCOC[C@H]1c1ncc(-c2ccc(OC(F)(F)F)cc2)[nH]1	?	-16%[70.6 µM]	?	?	i	.
COc1ccccc1-c1ccc(CN2CCC(NC(=O)Cc3ccccn3)C2)cc1 (centres undefined)	?	.	?	i	.	.
Cc1cc2c(s1)Nc1ccccc1N=C2N1CCN(C)CC1	.	.	.	?	.	8.6*
CNS(=O)(=O)c1ccccc1Nc1nc(Nc2ccc(N3CCN(C)CC3)cc2OC)ncc1Br	.	.	.	?	.	2.7*
COc1ccccc1C(=O)N1CCC2(CC1)N(C)C(=O)CS2(=O)=O	-7%	3%	-11%	i	i	.
O=C(c1cccs1)N1CCOc2ccc(N3CCCC3)cc2C1	18µM*	.	?	1.3µM*	.	1.4*
CC(C)CNC(=O)c1cc(N2CCOCC2)cc2c1OCCN2C	.	.	.	.	.	2*
O=C(O)[C@H]1O[C@H](Oc2cc3oc(-c4ccccc4)cc(=O)c3c(O)c2O)[C@H](O)[C@@H](O)[C@H]1O	.	.	.	3.4µM*	.	3.1*
COc1ccc(N2CCN(C3CCCN(Cc4cc(=O)[nH]c(=O)[nH]4)C3)CC2)cc1 (centres undefined)	2%	-3%	-3%	?	i	6.9*
COc1cc(N2CCN(C)CC2)ccc1Nc1nccc(-c2cn(C)c3cnccc23)n1	.	.	.	3.5µM*	.	2.4*
CN(C)[C@@H]1CN(C(=O)c2ccsc2)CC[C@]1(O)c1ccccc1	-3%	-2%	2%	i	i	.
c1ccc(Nc2cc3c(cn2)NCCN(Cc2ccsc2)C3)cc1	?	-3%[70.6 µM]	?	?	i	2.5*
COc1cc(N2CCC(N(C)C)CC2)ccc1Nc1ncc(Cl)c(Nc2ccccc2P(C)(C)=O)n1	.	.	.	1.9µM*	.	2.2*
COc1ccc(NC2CCCN(C(=O)C(=O)CC(C)C)C2)cc1OC (centres undefined)	1%	2%	2%	22µM*	i	3.4*
O=C(CCOc1ccccc1)N[C@@H]1CCNC[C@H]1O	2%	-1%	-22%	4%	i	.
Cc1cc2c(N3CCCC3)nc(N3CCCC3)nc2n1C	.	.	.	?	.	?
Cc1ccc(C(C)CCN2CCC(n3nccc3NC(=O)Cc3ccccc3)CC2)o1 (centres undefined)	-12%	3%	3%	-10%	i	.
CN1CCOc2c(C(=O)N3CC[S+](=O)([O-])CC3)cc(N3CCOCC3)cc21	.	.	.	.	.	2*
O=C(CCc1nc2ccccc2s1)N1CCC(Cc2noc(C3CCOCC3)n2)C1 (centres undefined)	?	-14%	-16%	0%	i	.
CN(Cc1ccc(OC(F)(F)F)cc1)C1CCCc2ccccc21 (centres undefined)	-20%[172 µM]	2%[70.6 µM]	-25%[138 µM]	i	i	.
CCN1c2cc(C(=O)Nc3ccc(F)cc3)ccc2C(=O)N2CCCCC21 (centres undefined)	?	-13%	?	i	i	.
SMILES	HEK293 tox	NPR1 antag	NIH3T3 tox	GPT2 inhibitor	Luciferase inh	GPT2 inh cnf
CC(=O)Nc1ccc(-c2c(C3CC3)nn(-c3cccc(C)c3)c2OC(C)=O)cc1	-9%	1%	i	?	i	9.7*
COc1cc(N2CCC(N3CCN(C)CC3)CC2)ccc1Nc1ncc(Cl)c(Nc2ccccc2S(=O)(=O)C(C)C)n1	.	.	.	2.2µM*	.	3.1*
Cc1noc2c(Nc3ccc(C(N)=O)cc3)cc(-c3ccc(F)cc3)nc12	-32%[172 µM]	-4%[70.6 µM]	?	-5%[88.5 µM]	i	.
O=C(C1CCN(Cc2ccccc2-c2cccnc2)CC1)N1CCCC1	?	.	-23%[138 µM]	-5%[88.5 µM]	.	.
Cc1ccc(NC(=O)N[C@H]2C[C@@H](c3nc(-c4ccc(F)cc4)no3)N(C)C2)cc1	-26%[172 µM]	-17%[70.6 µM]	?	1%[88.5 µM]	?	.
COc1cccc([S+](=O)([O-])N2CCNc3cnc(Nc4ccc(N5CCOCC5)cc4)nc3C2)c1	?	2%	-7%	1.1µM*	i	1.2*
COCCN1CCNc2cc(Nc3ccc(N4CCOCC4)cc3)ncc2C1	-27%[172 µM]	2%[70.6 µM]	?	?	i	5.6*
Fc1cccc(CN2CCC(Cc3nc(-c4ccncc4)n[nH]3)C2)c1 (centres undefined)	-26%	-7%	-17%	i	i	.
O=C(Cc1cccc(Cl)c1)NC1CCCN(Cc2ccc(-c3cncnc3)cc2)C1 (centres undefined)	?	.	?	i	.	.
COc1ccc(Nc2cc3c(cn2)NCCN(Cc2ccccc2)C3)cc1	79µM*	?	?	?	i	5.6*
CNC(=O)c1cc(Nc2cccc(N(C)C)c2)cc2c1OCCN2Cc1cccnc1	?	-1%[70.6 µM]	?	?	i	3.5*
Cn1ncc2c(C(=O)NCc3cccc(C(F)(F)F)c3)cc(-c3cccnc3)nc21	?	.	?	-7%	.	.
C=CC(=O)Nc1cccc(Nc2nc(Nc3ccc(N4CCN(C(C)=O)CC4)cc3OC)ncc2C(F)(F)F)c1	.	.	.	3.2µM*	.	2.2*
CCOc1cc(C(=O)NC2CCN(c3cc(-c4ccccc4)[nH]n3)C2)cc(OCC)c1OCC (centres undefined)	?	3%	?	-9%	i	.
